Data from PubChem BioAssay (NCATS).
Records with an inconclusive call do not appear. Entries that show only a call come without a potency. Unmarked numbers belong to inactive results. The source made the active and inactive calls. Calls come from the whole dose curve; as a rule, active = well fitted curve in the direction sought with a large enough effect; inconclusive = small, poorly fitted or top-dose-only effect, or another doubt; inactive = no such curve, though single readings can be large; an effect the other way counts as inactive or inconclusive.

Tests used:
[1] = biological target: Rap guanine nucleotide exchange factor 3 (Homo sapiens) (UniProt O95398); test: Confirmatory qHTS for antagonist of cAMP-regulated guanine nucleotide exchange factor 3 (EPAC1) (AID 1645880); conditions: EPAC1 Rap1B-BODIPY-GDP exchange, fluorescence; activity, negative = inhibition: at 115 µM (top of the series); note: nearly all actives have a fitted effect of over 55% in size; note: potency is the fitted concentration of half-maximal effect
In short: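 Released BODIPY-GDP fluoresces less than Rap1-bound BODIPY-GDP; the signal is followed at 480/540 nm at 5-min intervals over 30 min, after 5 min at room temperature. Reactions contain 100 nM EPAC1, 250 nM RAP1B-BODIPY-GDP and 50 uM GDP; results are normalized to ATA and DMSO.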

[2] = biological target: Rap guanine nucleotide exchange factor 3 (Homo sapiens) (UniProt O95398); test: Confirmatory qHTS for agonist of cAMP-regulated guanine nucleotide exchange factor 3 (EPAC1) (AID 1645881);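 note: EPAC1 catalysed release of BODIPY-GDP from Rap1B seen as fluorescence loss; nearly all actives have a fitted effect of over 75% in size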
[3] = biological target: Rap guanine nucleotide exchange factor 4 (Homo sapiens) (UniProt Q8WZA2); test: Confirmatory qHTS for agonist of cAMP-regulated guanine nucleotide exchange factor 4 (EPAC2) (AID 1645884);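 note: nucleotide exchange releases bodipy-GDP from Rap1 and this lowers its fluorescence; nearly all actives have a fitted effect of over 65% in size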
[4] = biological target: Rap guanine nucleotide exchange factor 4 (Homo sapiens) (UniProt Q8WZA2); test: Confirmatory qHTS for antagonist of cAMP-regulated guanine nucleotide exchange factor 4 (EPAC2) (AID 1645885); note: nearly all actives have a fitted effect of over 25% in size; note: potency is the fitted concentration of half-maximal effect
[5] = biological target: Rap guanine nucleotide exchange factor 3 (Homo sapiens) (UniProt O95398); test: Counterscreen qHTS for antagonist of cAMP-regulated guanine nucleotide exchange factor 3 (EPAC1) (AID 1645888)
In short: (§1)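 Measured: fluorescence of BODIPY-GDP bound to Rap1B, which falls as exchange proceeds. Conditions include 50 uM competing GDP, 5 and 30 min reads, and a later cAMP challenge for antagonist detection.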

[6] = biological target: Rap guanine nucleotide exchange factor 3 (Homo sapiens) (UniProt O95398); test: Counterscreen qHTS for agonist of cAMP-regulated guanine nucleotide exchange factor 3 (EPAC1) (AID 1645889); note: nearly all actives have a fitted effect of over 40% in size
In short: as §1

Rap guanine nucleotide exchange factor 4 (Homo sapiens), sequence (Q8WZA2 whole entry, looked up): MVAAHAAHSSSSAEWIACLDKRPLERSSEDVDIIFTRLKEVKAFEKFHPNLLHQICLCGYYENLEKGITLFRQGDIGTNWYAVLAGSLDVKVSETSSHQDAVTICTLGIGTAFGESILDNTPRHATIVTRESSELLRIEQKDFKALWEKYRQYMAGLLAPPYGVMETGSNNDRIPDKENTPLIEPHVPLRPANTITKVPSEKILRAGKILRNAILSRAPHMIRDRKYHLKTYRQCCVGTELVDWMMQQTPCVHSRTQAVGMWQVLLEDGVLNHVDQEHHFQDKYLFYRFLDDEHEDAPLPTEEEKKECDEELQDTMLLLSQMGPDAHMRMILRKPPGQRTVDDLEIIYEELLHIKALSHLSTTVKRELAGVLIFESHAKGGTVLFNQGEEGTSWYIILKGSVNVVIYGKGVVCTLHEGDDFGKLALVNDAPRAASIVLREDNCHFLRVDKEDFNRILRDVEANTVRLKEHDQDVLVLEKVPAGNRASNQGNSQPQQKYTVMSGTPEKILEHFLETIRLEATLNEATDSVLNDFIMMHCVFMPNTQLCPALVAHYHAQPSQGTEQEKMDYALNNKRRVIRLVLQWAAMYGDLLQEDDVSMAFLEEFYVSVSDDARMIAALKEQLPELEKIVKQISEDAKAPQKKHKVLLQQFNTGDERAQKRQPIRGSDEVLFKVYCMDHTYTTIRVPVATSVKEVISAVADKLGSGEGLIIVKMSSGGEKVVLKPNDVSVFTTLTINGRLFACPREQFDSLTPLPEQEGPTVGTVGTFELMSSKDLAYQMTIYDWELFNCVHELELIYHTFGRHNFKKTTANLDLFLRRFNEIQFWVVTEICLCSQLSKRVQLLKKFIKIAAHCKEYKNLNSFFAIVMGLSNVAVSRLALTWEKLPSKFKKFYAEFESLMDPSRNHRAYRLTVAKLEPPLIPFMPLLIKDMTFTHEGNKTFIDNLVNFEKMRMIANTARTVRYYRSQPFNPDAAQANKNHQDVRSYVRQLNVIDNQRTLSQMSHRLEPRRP
Rap guanine nucleotide exchange factor 3 (Homo sapiens), sequence (O95398 whole entry, looked up): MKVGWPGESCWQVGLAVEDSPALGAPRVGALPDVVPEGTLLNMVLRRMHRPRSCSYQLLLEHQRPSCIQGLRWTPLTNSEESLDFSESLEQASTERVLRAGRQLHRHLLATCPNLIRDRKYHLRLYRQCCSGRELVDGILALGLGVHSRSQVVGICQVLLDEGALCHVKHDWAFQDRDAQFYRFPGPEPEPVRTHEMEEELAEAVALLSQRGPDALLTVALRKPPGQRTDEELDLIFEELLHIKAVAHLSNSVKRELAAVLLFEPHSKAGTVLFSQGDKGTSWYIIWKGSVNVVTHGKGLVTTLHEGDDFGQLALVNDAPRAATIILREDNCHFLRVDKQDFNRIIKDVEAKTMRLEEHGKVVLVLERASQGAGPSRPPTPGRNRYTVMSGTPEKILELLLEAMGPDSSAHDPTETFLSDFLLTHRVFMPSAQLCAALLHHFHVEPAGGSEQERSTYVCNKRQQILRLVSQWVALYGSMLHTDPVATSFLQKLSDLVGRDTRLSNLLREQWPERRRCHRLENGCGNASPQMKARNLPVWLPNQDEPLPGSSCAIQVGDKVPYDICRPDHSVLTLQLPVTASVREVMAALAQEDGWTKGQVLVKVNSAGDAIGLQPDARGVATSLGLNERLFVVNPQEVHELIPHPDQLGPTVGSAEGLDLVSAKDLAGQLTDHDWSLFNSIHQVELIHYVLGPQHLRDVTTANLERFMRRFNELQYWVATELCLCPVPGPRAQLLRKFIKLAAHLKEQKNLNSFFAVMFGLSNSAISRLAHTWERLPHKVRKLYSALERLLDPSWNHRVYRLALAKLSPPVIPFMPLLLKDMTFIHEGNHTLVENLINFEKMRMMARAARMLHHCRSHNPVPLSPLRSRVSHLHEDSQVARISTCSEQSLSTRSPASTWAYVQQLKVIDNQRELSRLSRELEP

SMILES | Potency [1] | Potency [2] | Potency [3] | Potency [4] | Potency [5] | Potency [6] | activation [3] | activity change, negative = inhibition [5] | activation [6]
O=C(O)CN1C(=O)/C(=C\c2cc(Br)ccc2OCc2ccc(Cl)cc2)SC1=S | 30.1 µM (active) | inactive | inactive | 47.8 µM (active) | inactive | inactive |  |  | 
Cc1cccn2cc(CCNC(=O)c3ccco3)nc12 | inactive | inactive |  | inactive |  |  | 4.04% [at 17.1 µM, percent relative to cAMP agonist control] | -20.8% [at 30.8 µM] | 19.7% [at 30.8 µM]
COC(=O)c1cc2sc(C)cc2n1Cc1ccc(F)cc1Cl | inactive | inactive | inactive | inactive | inactive | inactive |  |  | 
CCc1ccc(NC(=O)COC(=O)CCC2CCCC2)cc1 | inactive | inactive | inactive | inactive | inactive | inactive |  |  | 
CCc1nnc(NS(=O)(=O)c2ccc(NCc3cc(Cl)ccc3O)cc2)s1 | 39.8 µM (active) | inactive |  | inactive |  |  | -0.696% [at 17.1 µM, percent relative to cAMP agonist control] | -8.7% [at 30.8 µM] | 11.7% [at 30.8 µM]
Cc1ccc(C(=O)Nc2ccccc2[N+](=O)[O-])cc1S(=O)(=O)N1CCOCC1 | inactive | inactive | inactive | inactive | inactive | inactive |  |  | 
Cc1cc(-c2nn(-c3ccccc3F)cc2CN2CCCC(O)C2)c(C)s1 (stereo unspecified) | inactive | inactive |  | inactive |  |  | 2.57% [at 17.1 µM, percent relative to cAMP agonist control] | -17.9% [at 30.8 µM] | 23.9% [at 30.8 µM]
COc1ccc(C)cc1NC(=O)c1ccccc1NS(=O)(=O)c1ccc(Cl)s1 | 75.7 µM (active) | inactive | inactive | inactive | inactive | inactive |  |  | 
CCN1CCN(c2ccc(S(=O)(=O)N3CCOCC3)cc2NC(=O)c2cc(Cl)nc3ccccc23)CC1 | inactive | inactive |  | inactive |  |  | 4.04% [at 17.1 µM, percent relative to cAMP agonist control] | 7.51% [at 30.8 µM] | 5.03% [at 30.8 µM]
COC(=O)COc1ccc(C(c2c(C)[nH][nH]c2=O)c2c(C)[nH][nH]c2=O)cc1 | inactive | inactive | inactive | inactive | inactive | inactive |  |  | 
O=C(CSc1nc2ccsc2c(=O)n1CC1CCC(C(=O)O)CC1)c1ccc(Cl)cc1 (stereo unspecified) | 47.8 µM (active) | inactive | inactive | inactive | inactive | inactive |  |  | 
CSc1ccc(CC2C(=O)Nc3ccccc32)cc1 (stereo unspecified) | inactive | inactive | inactive | inactive | inactive | inactive |  |  | 
CCN(CC(=O)Nc1ccccc1OC)C(=O)c1ccc(N(C)S(=O)(=O)c2ccc(C)cc2)cc1 | inactive | inactive | inactive | inactive | inactive | inactive |  |  | 
CCCSc1nc(C)cc(C)c1S(=O)(=O)c1ccccc1C | inactive | inactive | inactive | inactive | inactive | inactive |  |  | 
O=c1c2cc([N+](=O)[O-])cc([N+](=O)[O-])c2[nH]n1-c1ccccc1 | 35.5 µM (active) | inactive |  | inactive |  |  | 3.37% [at 17.1 µM, percent relative to cAMP agonist control] | -31.5% [at 30.8 µM] | 10.6% [at 30.8 µM]
CCc1ccc(C(=O)c2cn(CC(=O)Nc3cccc(OC)c3)c3ccc(OC)cc3c2=O)cc1 | 53.6 µM (active) | inactive | inactive | inactive | inactive | inactive |  |  | 
O=C(Nc1nc2ccc(Cl)cc2s1)C1CCCO1 (stereo unspecified) | inactive | inactive |  | inactive |  |  | 6.17% [at 17.1 µM, percent relative to cAMP agonist control] | 0.458% [at 30.8 µM] | 15.7% [at 30.8 µM]
Cc1ccc(N=Cc2cc(Cc3ccccc3Cl)cc([N+](=O)[O-])c2O)c(O)c1 | 10.7 µM (active) | inactive | inactive | inactive | inactive | inactive |  |  | 
CCOc1ccc(/C=C2\SC(=S)NC2=O)cc1OC | 15.1 µM (active) | inactive | inactive | inactive | inactive | inactive |  |  | 
Cc1ccc(-n2nnnc2SCC(=O)NCC2(N3CCOCC3)CCCCC2)cc1 | inactive | inactive | inactive | inactive | inactive | inactive |  |  | 
O=C(Nc1ncccc1O)c1ccc2c(c1)OCCO2 | inactive | inactive |  | inactive |  |  | 2.78% [at 17.1 µM, percent relative to cAMP agonist control] | 6.79% [at 30.8 µM] | 22.4% [at 30.8 µM]
